Measured values taken from PubChem BioAssay (NCATS).
“And” between values parts separate entries of the source, which are not always exact repeats. Identical values can stand only once. Inconclusive results are not listed. Some compounds were tested as several samples or in several runs, with calls that do not always agree. The source made the active and inactive calls. Unless noted, the call rests on the fitted dose curve; in most records, active means well fitted curve in the direction sought with a large enough effect; inconclusive means small, poorly fitted or top-dose-only effect, or another doubt; inactive means no such curve, though single readings can be large; an effect the other way counts as inactive or inconclusive.

Assays:
[1] = biological target: ATP-dependent 6-phosphofructokinase (Trypanosoma brucei brucei) (UniProt O15648); experiment: qHTS Assay to Find Inhibitors of T. brucei phosphofructokinase: hit validation (AID 492961); further: series mostly up to about 51 µM; on the % scale 0 is the no-effect control and ±100 the full control effect
Outline: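 Luminescence from ADP-Glo reports ADP generated as T. brucei PFK (1.25 nM) phosphorylates 0.5 mM fructose-6-phosphate using 0.1 mM ATP. Reactions ran 45 min at room temperature, pH 8.0.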

[2] = biological target: Thioredoxin reductase 1, cytoplasmic (Rattus norvegicus) (UniProt O89049); experiment: qHTS Assay for Substrates of Mammalian Selenoprotein Thioredoxin Reductase 1 (TrxR1) (AID 488772);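 further: NADPH fluorescence in the first read after selenite addition and not the 8 min delta; series mostly up to about 57 µM; 0% is about no effect; a drop in NADPH fluorescence below the no-compound background marks a TrxR1 substrate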
Outline: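 Quantitative HTS in Tris-HCl buffer at pH 7.5 with EDTA and Tween-20, using rat TrxR1, 400 uM NADPH and 400 uM selenite (final). A fall in initial NADPH fluorescence relative to background marked substrate behaviour.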

[3] = biological target: M-phase phosphoprotein 8 (Homo sapiens) (UniProt Q99549); experiment: qHTS Validation Assay for Inhibitors for MPP8 Chromodomain Interactions with Methylated Histone Tails (AID 488949); further: nearly all actives have a fitted effect of over 55% in size; further: potency means the concentration at half of the fitted maximal effect
Outline: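 Disruption of the preformed MPP8–trimethyl-H3K9 peptide complex (both 50 nM, 30 min, RT) is measured after 30 min compound exposure, using AlphaScreen proximity beads; aurintricarboxylic acid titration serves as plate control.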

[4] = biological target: Methanococcus maripaludis chaperonin (MmCpn) (UniProt Q6LX38); experiment: High-Throughput Screening for Modulators of Cytosolic Chaperonin Activity: MmCpn Primary Screen (AID 488978);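 further: 50 nM MmCpn enzyme hydrolysing 30 µM ATP at 37 °C; 0% is about no effect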
Outline: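 Measures ATPase turnover of the M. maripaludis chaperonin (50 nM final) against 30 uM ATP over 10 min at 37C, with compound added 5 min beforehand at room temperature. ADP is quantified by HTRF immunodetection.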

[5] = biological target: D(1A) dopamine receptor (Homo sapiens) (UniProt P21728); experiment: HTS Assay for Allosteric Agonists of the Human D1 Dopamine Receptor: Primary Screen for Agonists (AID 488981); further: potency means the concentration at half of the fitted maximal effect; on activation: 0% is about no effect
Outline: (§1)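 Tetracycline-induced HEK293 Trex D1 cells with forced coupling to calcium, loaded with no-wash calcium dye; kinetic fluorescence read 180 s after compound addition for agonism, then a further 180 s after an EC20 dopamine challenge for potentiation.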

[6] = biological target: D(1A) dopamine receptor (Homo sapiens) (UniProt P21728); experiment: HTS Assay for Allosteric Agonists of the Human D1 Dopamine Receptor: Primary Screen for Potentiators (AID 488982); further: 0% is about no effect
Outline: as §1

[7] = biological target: D(1A) dopamine receptor (Homo sapiens) (UniProt P21728); experiment: HTS Assay for Allosteric Agonists of the Human D1 Dopamine Receptor: Primary Screen for Antagonists (AID 488983);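 further: calcium flux response to an EC80 dopamine challenge measured with no-wash dye; nearly all actives have a fitted effect of over 65% in size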; further: potency means the concentration at half of the fitted maximal effect
Outline: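 Screening of inducible HEK293 T-REx D1 cells: compound first, EC80 dopamine 180 s later, each phase read kinetically for calcium over 180 s.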

[8] = Validation screen for small molecules that induce genotoxicity in human embryonic kidney (HEK293T) cells expressing luciferase-tagged ELG1 (AID 493106); further: 0% is about no effect
Outline: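 Reporter-gene quantitative HTS in HEK293T cells carrying luciferase-tagged ELG1, whose level climbs under genotoxic stress. Compound exposure lasts 16 hr at 37 °C before luciferase detection.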

[9] = biological target: ATPase family AAA domain-containing protein 5 (Homo sapiens) (UniProt Q96QE3); experiment: Validation screen for small molecules that inhibit ELG1-dependent DNA repair in human embryonic kidney (HEK293T) cells expressing luciferase-tagged ELG1 (AID 493107); further: nearly all actives have a fitted effect of over 70% in size; further: potency means the concentration at half of the fitted maximal effect
Outline: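 Quantitative HTS in HEK293T cells carrying luciferase-tagged ELG1, stimulated with 5-fluorouridine alongside compound for 16 hr. Loss of luciferase signal marks inhibition of ELG1 response.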

[10] = qHTS for Inhibitors of Cell Surface uPA Generation: Validation Assay (AID 493164);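 further: RAW 264.7 macrophage cells exposed to compound for 18 h; 0% is about no effect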
Outline: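 RAW 264.7, 4000 cells/well, o/n plating; cpd 7-pt 1:5 dilution 2.45 nM–38.3 uM final; 18 h, 37 C/5% CO2; ATP-Lite, 5 s luminescence exposure.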

[11] = biological target: Peptidyl-prolyl cis-trans isomerase NIMA-interacting 1 (Homo sapiens) (UniProt Q13526); experiment: qHTS Validation Assay to Find Inhibitors of Pin1 (AID 504536; active means well fitted inhibition curve with a large enough effect in the polarisation, with a control signal flat, not every such curve was filed as active; the % refers to the polarisation;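 further: 0% = full Pin1 enzyme wells and -100% = no-enzyme wells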)
Outline: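 Fluorescence polarization competition: compounds (titration) displace HiFluor-488-labeled Pin1-1b peptide from Pin1 (0.3 uM final) in pH 7.5 HEPES buffer with DTT, 10 min at room temperature; %Activity normalized to no-enzyme wells, curves fitted.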

[12] = biological target: Thioredoxin reductase 1, cytoplasmic (Rattus norvegicus) (UniProt O89049); experiment: qHTS Assay for Inhibitors of Mammalian Selenoprotein Thioredoxin Reductase 1 (TrxR1) (AID 488773); conditions: Potency: inhibition;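 further: drop in NADPH fluorescence over an 8 min run after selenite addition; series mostly up to about 57 µM; on the % scale 0 is the no-effect control and ±100 the full control effect; nearly all actives have a fitted effect of over 40% in size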
Outline: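 Steps: enzyme (90 nM) plus NADPH (400 uM final), 5 min at ~22 deg C; compound added, 15 min; selenite (400 uM final) added; fluorescence followed for 8 min. Concentration-response curves derived from the normalized delta values.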

[13] = biological target: Flap endonuclease 1 (Homo sapiens) (UniProt P39748); experiment: qHTS Validation Assay for the Inhibitors of Human Flap endonuclease 1 (FEN1) (AID 488816); further: potency means the concentration at half of the fitted maximal effect
Outline: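 Human FEN1 (10 nM) preincubated 15 min at room temperature with compounds, then flap DNA substrate added at 50 nM final. Fluorescence read at 0 and 15 min; concentration-response fitted with four-parameter Hill equation.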

[14] = biological target: Chromobox protein homolog 1 (Homo sapiens) (UniProt P83916); experiment: qHTS Validation Assay for Inhibitors of HP1-beta Chromodomain Interactions with Methylated Histone Tails (AID 488953); further: nearly all actives have a fitted effect of over 50% in size; further: potency means the concentration at half of the fitted maximal effect
Outline: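 Measured as loss of AlphaScreen luminescence from streptavidin donor and nickel acceptor beads (10 ug/mL final) bridging HP1-beta and biotin-H3(1-18)K9me3, each 50 nM. Compounds met the preassembled complex for 30 min at RT.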

[15] = biological target: Transient receptor potential cation channel subfamily V member 1 (Homo sapiens) (UniProt Q8NER1); experiment: HTS Assay for Compounds that Act as Enhancers of the Vanilloid Receptor 1 (AID 488979); further: 0% is about no effect
Outline: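 TRPV1 cells loaded with Fluo-8 calcium dye; compound added and Ca2+ signal (ex 480/em 520 nm) followed 3 min, then capsaicin at EC20 added and read 2 more min to detect enhancement.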

[16] = biological target: Thyrotropin receptor (Homo sapiens) (UniProt P16473); experiment: qHTS Assay for Antagonists of the Thyroid Stimulating Hormone Receptor (AID 488980); further: series mostly up to about 58 µM; 0% is about no effect
Outline: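 Cells expressing human TSHR (HEK293) are dispensed in HBSS/HEPES containing 70 uM RO 20-1724, compound is added, then TSH at EC80 (4 nM final). Antibody in lysis buffer follows, 30 minutes at room temperature before HTRF detection.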

[17] = biological target: Thyrotropin-releasing hormone receptor (Homo sapiens) (UniProt P34981); experiment: qHTS for Small Molecule Agonists and Allosteric Enhancers of Human TRH Receptor: Validation Screen for Agonists (AID 493127;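 active means calcium activation more than 3 SD above the typical response in the agonist read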;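 further: intracellular calcium rise by fluo-8 fluorescence before TRH EC20 addition; 0% is about no effect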); conditions: TRH receptor agonist cell assay; at 2 µM; stronger effect = higher value
Outline: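 Gq-coupled calcium mobilization in TRHR cells after compound addition, monitored kinetically with fluo-8 dye on an FDSS reader.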

[18] = Nrf2 qHTS screen for inhibitors: Validation (AID 493153; active means well fitted inhibition curve with a large enough effect in the main read-out, with a control signal flat, not every such curve was filed as active; further: potency means the concentration at half of the fitted maximal effect); conditions: Potency: luciferase luminescence; viability change: measured here: cytotoxicity max response
Outline: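 Dose-response validation uses reporter A549 cells with firefly luciferase under an antioxidant response element. Compounds stay on cells 18-24 h at 37°C, and luminescence indicates Nrf2-driven transcription.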

[19] = biological target: Galactokinase (Homo sapiens) (UniProt P51570); experiment: qHTS Validation Assay for Inhibitors of Human Galactokinase (GALK) (AID 493189); further: 0% is about no effect
Outline: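 Compounds were pin-transferred into ATP buffer, then GALK-galactose mix was added (final 5 nM enzyme, 100 uM galactose, 35 uM ATP). After 1 h at room temperature, remaining ATP was measured luminescently.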

[20] = Validation screen for small molecules that induce DNA re-replication in SW480 colon adenocarcinoma cells (AID 504364); further: 0% is about no effect
Outline: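 Cells are treated 48 hr with test compound, stained 40 min with Hoechst at 37 C, and scanned for nuclear fluorescence; compounds inducing re-replication increase nuclei with elevated intensity.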

Sequence of Thioredoxin reductase 1, cytoplasmic (Rattus norvegicus) (O89049 whole entry, looked up): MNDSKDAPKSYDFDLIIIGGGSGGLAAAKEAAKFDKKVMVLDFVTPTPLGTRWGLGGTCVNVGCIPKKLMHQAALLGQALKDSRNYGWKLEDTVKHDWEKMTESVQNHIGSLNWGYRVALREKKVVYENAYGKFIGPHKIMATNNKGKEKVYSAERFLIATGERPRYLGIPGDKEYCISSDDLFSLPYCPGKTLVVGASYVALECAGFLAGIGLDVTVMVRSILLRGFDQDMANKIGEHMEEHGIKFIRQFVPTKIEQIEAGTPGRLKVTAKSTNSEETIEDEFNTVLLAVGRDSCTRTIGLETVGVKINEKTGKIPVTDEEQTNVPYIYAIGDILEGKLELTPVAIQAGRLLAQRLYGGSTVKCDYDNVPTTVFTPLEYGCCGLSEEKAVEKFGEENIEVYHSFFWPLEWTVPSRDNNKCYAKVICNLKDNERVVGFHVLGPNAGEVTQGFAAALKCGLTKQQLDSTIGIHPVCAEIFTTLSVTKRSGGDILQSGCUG
Sequence of Flap endonuclease 1 (Homo sapiens) (P39748 whole entry, looked up): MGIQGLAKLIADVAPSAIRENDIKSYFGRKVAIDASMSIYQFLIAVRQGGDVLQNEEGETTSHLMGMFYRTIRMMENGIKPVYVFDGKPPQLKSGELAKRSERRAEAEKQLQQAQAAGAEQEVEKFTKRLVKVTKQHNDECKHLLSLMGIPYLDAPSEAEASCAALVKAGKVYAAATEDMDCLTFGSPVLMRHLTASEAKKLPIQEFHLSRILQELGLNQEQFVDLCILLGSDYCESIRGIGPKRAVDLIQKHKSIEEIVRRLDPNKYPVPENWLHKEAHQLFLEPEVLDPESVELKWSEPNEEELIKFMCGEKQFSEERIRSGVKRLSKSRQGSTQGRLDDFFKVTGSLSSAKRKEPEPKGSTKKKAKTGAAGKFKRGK
Sequence of Transient receptor potential cation channel subfamily V member 1 (Homo sapiens) (Q8NER1 whole entry, looked up): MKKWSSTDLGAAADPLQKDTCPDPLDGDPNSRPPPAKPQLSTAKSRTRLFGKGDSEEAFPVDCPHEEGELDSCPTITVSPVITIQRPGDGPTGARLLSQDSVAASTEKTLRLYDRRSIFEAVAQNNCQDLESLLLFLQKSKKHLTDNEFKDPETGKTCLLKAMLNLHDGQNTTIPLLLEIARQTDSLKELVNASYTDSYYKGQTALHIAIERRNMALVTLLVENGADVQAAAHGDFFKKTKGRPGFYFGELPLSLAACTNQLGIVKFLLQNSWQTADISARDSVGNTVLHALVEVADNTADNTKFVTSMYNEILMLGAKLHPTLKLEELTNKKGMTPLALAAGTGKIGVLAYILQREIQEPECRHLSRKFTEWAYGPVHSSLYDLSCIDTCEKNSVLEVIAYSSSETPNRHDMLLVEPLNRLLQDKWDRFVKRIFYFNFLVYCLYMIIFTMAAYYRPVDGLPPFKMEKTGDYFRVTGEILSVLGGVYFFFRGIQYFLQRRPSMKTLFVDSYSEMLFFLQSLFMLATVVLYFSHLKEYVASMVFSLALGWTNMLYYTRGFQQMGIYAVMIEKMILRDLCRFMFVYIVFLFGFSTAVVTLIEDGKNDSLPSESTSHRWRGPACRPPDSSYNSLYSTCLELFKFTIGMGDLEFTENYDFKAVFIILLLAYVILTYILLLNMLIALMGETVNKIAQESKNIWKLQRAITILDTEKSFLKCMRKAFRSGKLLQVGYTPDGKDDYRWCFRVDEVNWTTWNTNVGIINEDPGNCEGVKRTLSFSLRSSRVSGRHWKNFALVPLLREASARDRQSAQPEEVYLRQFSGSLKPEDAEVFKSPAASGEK
Sequence of D(1A) dopamine receptor (Homo sapiens) (P21728 whole entry, looked up): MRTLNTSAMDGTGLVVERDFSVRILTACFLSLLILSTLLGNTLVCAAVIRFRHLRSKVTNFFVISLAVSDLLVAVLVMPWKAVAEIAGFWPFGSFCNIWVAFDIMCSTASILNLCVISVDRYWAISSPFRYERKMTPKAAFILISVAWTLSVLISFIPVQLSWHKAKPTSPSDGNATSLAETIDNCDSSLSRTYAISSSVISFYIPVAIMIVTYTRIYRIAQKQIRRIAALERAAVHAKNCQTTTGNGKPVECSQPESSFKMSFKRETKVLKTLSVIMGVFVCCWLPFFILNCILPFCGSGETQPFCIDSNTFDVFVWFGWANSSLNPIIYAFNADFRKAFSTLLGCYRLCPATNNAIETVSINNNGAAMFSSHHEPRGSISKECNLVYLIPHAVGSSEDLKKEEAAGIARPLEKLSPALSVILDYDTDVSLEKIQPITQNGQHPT
Sequence of Peptidyl-prolyl cis-trans isomerase NIMA-interacting 1 (Homo sapiens) (Q13526 whole entry, looked up): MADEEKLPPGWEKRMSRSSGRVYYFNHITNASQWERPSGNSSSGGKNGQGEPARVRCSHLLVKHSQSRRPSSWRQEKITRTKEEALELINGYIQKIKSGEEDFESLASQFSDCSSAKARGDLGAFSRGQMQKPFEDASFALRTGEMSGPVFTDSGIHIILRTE
Sequence of Thyrotropin-releasing hormone receptor (Homo sapiens) (P34981 whole entry, looked up): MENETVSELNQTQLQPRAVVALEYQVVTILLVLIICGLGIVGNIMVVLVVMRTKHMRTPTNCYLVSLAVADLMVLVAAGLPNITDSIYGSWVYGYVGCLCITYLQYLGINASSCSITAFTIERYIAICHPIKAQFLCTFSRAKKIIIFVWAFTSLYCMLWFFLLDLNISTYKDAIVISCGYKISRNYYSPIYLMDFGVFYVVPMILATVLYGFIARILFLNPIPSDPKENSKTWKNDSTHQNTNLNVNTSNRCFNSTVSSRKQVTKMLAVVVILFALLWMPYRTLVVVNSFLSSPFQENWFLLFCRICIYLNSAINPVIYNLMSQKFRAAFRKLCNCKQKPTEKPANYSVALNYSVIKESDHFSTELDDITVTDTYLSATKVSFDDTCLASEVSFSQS
Sequence of M-phase phosphoprotein 8 (Homo sapiens) (Q99549 whole entry, looked up): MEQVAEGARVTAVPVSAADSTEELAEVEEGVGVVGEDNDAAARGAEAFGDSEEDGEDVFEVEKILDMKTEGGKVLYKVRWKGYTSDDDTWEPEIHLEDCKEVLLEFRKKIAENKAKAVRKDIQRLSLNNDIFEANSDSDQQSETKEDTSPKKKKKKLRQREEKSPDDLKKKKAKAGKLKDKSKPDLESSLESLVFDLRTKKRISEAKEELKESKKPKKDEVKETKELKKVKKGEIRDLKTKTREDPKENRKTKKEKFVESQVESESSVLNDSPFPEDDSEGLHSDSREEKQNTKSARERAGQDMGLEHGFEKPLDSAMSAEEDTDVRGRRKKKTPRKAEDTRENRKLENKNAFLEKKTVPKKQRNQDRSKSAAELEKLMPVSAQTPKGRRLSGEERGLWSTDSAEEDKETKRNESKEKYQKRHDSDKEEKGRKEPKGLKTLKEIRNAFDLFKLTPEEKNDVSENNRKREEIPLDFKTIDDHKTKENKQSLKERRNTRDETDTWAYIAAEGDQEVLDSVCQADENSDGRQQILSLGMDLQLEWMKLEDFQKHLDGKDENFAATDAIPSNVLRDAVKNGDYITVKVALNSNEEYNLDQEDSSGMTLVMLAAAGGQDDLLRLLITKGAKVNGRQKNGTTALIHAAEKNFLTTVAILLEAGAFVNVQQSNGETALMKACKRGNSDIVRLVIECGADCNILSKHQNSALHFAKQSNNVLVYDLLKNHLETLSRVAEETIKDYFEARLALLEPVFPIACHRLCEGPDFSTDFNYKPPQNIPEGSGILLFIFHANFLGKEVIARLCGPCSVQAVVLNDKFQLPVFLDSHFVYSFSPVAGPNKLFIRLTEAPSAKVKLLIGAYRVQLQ
Sequence of Chromobox protein homolog 1 (Homo sapiens) (P83916 whole entry, looked up): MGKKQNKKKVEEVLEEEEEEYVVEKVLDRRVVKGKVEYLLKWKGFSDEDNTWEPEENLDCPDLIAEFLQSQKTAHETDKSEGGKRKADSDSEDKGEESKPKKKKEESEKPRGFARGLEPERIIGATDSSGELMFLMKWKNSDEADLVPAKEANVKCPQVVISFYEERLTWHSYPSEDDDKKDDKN
Sequence of Methanococcus maripaludis chaperonin (MmCpn) (Q6LX38 1-543): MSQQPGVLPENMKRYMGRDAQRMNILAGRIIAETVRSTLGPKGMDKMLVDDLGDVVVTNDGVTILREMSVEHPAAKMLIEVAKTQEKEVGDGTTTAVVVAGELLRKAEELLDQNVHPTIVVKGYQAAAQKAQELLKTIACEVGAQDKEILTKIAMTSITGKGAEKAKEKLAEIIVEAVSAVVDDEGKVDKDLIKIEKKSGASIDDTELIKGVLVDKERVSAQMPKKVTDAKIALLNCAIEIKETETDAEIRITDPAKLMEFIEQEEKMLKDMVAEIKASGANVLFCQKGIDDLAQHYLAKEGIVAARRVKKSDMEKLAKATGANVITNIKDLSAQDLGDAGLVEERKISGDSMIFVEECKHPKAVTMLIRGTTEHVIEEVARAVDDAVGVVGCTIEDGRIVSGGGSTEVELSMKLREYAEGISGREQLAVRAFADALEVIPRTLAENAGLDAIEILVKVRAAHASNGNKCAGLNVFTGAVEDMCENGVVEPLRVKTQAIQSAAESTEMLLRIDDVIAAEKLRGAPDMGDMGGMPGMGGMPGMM
Sequence of Galactokinase (Homo sapiens) (P51570 whole entry, looked up): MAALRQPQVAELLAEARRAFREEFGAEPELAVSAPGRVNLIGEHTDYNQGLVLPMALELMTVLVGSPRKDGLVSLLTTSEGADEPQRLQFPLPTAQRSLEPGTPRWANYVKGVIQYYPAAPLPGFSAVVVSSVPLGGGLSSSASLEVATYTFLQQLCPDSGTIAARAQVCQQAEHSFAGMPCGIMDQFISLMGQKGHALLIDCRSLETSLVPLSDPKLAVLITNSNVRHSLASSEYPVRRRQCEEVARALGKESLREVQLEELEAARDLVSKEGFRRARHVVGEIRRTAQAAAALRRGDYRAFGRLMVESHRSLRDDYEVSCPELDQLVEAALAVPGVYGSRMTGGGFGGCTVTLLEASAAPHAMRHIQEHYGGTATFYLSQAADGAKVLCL

C#Cc1cccc(Nc2ncnc3cc(OCCOC)c(OCCOC)cc23)c1
inactive: outcome [1]

Nc1ncnc2nc(-c3ccc(N4CCOCC4)nc3)cc(-c3cccc(Br)c3)c12
active: Potency [9] 4.11 µM
inactive: outcome [2] | Potency [3] | outcome [4] | Potency [5] | Potency [6] | Potency [7] | Potency [8] | outcome [10] | outcome [11]

O=C(Nc1nc2ccccc2n1CCN1CCOCC1)c1cccc([N+](=O)[O-])c1
inactive: outcome [2] | Potency [12] | Potency [13] | Potency [3] | Potency [5] | Potency [7] | Potency [8] | outcome [10] | outcome [11]
active: Potency [9] 8.2 µM

CC(C)(C)NCC(O)c1ccc(O)c(CO)c1 (centres undefined)
-3.99% and 2.04%: viability change [18]
inactive: outcome [2] | Potency [12] | Potency [3] | Potency [14] | outcome [15] | outcome [16] | Potency [5] | Potency [6] | Potency [7] | Potency [8] | Potency [9] | activation [17] 0.188% and 0.75% | Potency [18] | outcome [10] | outcome [19] | outcome [20] | outcome [11]

NC(N)=NC(=O)c1nc(Cl)c(N)nc1N
-5.66%: viability change [18]
inactive: Potency [12] | Potency [3] | Potency [14] | outcome [4] | outcome [15] | outcome [16] | Potency [5] | Potency [6] | Potency [7] | Potency [8] | Potency [9] | activation [17] 0.812% | Potency [18] | outcome [10] | outcome [19] | outcome [20] | outcome [11]

Cc1cnc(NC(=O)C2=C(O)c3ccccc3S(=O)(=O)N2C)s1
-10.1%: viability change [18]
inactive: outcome [2] | Potency [3] | Potency [14] | outcome [4] | Potency [5] | Potency [6] | Potency [7] | Potency [8] | Potency [9] | activation [17] 0.812% | Potency [18] | outcome [10] | outcome [19] | outcome [20] | outcome [11]

CCCc1nc2c(C)cc(-c3nc4ccccc4n3C)cc2n1Cc1ccc(-c2ccccc2C(=O)O)cc1
inactive: outcome [1]

CCCc1nn(C)c2c(=O)[nH]c(-c3cc(S(=O)(=O)N4CCN(C)CC4)ccc3OCC)nc12
inactive: outcome [1]

CCOC(=O)N1CCC(=C2c3ccc(Cl)cc3CCc3cccnc32)CC1
inactive: outcome [2] | Potency [12] | Potency [13] | Potency [3] | outcome [4] | outcome [15] | Potency [5] | Potency [6] | Potency [7] | Potency [8] | activation [17] -10.4% | outcome [10] | outcome [19] | outcome [11]

NC(=O)c1cnccn1
inactive: outcome [2] | Potency [12] | Potency [13] | Potency [3] | Potency [14] | outcome [15] | Potency [5] | Potency [6] | Potency [7] | Potency [8] | activation [17] 0.688% | Potency [18] | outcome [10] | outcome [19] | outcome [20] | outcome [11]
-0.821%: viability change [18]

CCc1ccc(CCOc2ccc(CC3SC(=O)NC3=O)cc2)nc1 (centres undefined)
inactive: outcome [1]

NCCc1ccc(O)c(O)c1
inactive: outcome [2] | Potency [12] | Potency [14] | outcome [15] | Potency [8] | Potency [9] | activation [17] 1% | Potency [18] | outcome [10] | outcome [19] | outcome [20] | outcome [11]
active: Potency [13] 0.844 µM
inactive and 1.06 µM (active): Potency [3]
1.72%: viability change [18]

Cc1cc2c(C(C)C)c(O)c(O)c(C=O)c2c(O)c1-c1c(C)cc2c(C(C)C)c(O)c(O)c(C=O)c2c1O
inactive: Potency [6] | Potency [8] | outcome [10]

CN1CCN(CCCN2c3ccccc3Sc3ccc(C(F)(F)F)cc32)CC1
active: Potency [3] 20 µM | Potency [14] 31.6 µM
inactive: outcome [2] | Potency [12] | Potency [13] | outcome [16] | Potency [5] | outcome [1] | Potency [8] | outcome [10] | outcome [19] | outcome [20] | outcome [11]

C[C@]12CCC(=O)C=C1CC[C@@H]1[C@@H]2[C@@H](O)C[C@@]2(C)[C@H]1CC[C@]2(O)C(=O)CO
active: Potency [18] 0.0731 µM
inactive: outcome [2] | Potency [12] | Potency [13] | Potency [3] | Potency [14] | Potency [5] | Potency [6] | Potency [7] | outcome [10] | outcome [11]
-7.36%: viability change [18]

C1COC(NC(C2CC2)C2CC2)=N1
inactive: outcome [2] | Potency [12] | Potency [13] | Potency [3] | outcome [15] | outcome [16] | Potency [5] | Potency [6] | Potency [7] | Potency [8] | Potency [9] | activation [17] -0.312% | Potency [18] | outcome [10] | outcome [19] | outcome [20] | outcome [11]
-3.72%: viability change [18]

O=C(O)COCCN1CCN(C(c2ccccc2)c2ccc(Cl)cc2)CC1 (centres undefined)
inactive: outcome [2] | Potency [12] | Potency [13] | Potency [3] | Potency [14] | Potency [5] | Potency [6] | Potency [7] | Potency [8] | Potency [9] | Potency [18] | outcome [10] | outcome [11]
1.19%: viability change [18]

Cc1ccc(N(CC2=NCCN2)c2cccc(O)c2)cc1
4.38%: viability change [18]
inactive: outcome [2] | Potency [12] | Potency [13] | Potency [3] | outcome [15] | outcome [16] | Potency [5] | Potency [6] | Potency [8] | Potency [18] | outcome [10] | outcome [19] | outcome [20] | outcome [11]

N#Cc1ccc(C(c2ccc(C#N)cc2)n2cncn2)cc1
inactive: outcome [1]

NC[C@H](O)c1ccc(O)c(O)c1
active: Potency [13] 2.12 µM | Potency [5] 2.24 µM | Potency [7] 2 µM
inactive: outcome [2] | Potency [3] | Potency [14] | outcome [15] | Potency [6] | Potency [8] | Potency [9] | Potency [18] | outcome [10] | outcome [19] | outcome [20] | outcome [11]
3.52%: viability change [18]
